# BRCA1 expr act: BRCA1 expression activation; MCF7-BRCA1-FFLuc reporter, luminescence, 48 h; response scale: scaled: vehicle 0%, 10 µM genistein 100%; Potency, µM (series often up to 46.1 µM), without a hit: top-dose activation, hits mostly activators; 380,000 compounds, 1.1% hits; AID 624202; further: potency means the concentration at half of the fitted maximal effect; nearly all actives have a fitted effect of over 80% in size
#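 Reporter cells (MCF7, BRCA1 promoter-firefly luciferase) received library compounds across a concentration series for 48 h. End-point luminescence was measured and concentration-effect curves derived after normalization.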
# IDH1 R132H inh: inhibitors of human mutant IDH1 R132H; AID 602179; Potency, µM (titrated, usually from 76.6 µM), inactives show top-dose activity change, negative = inhibition, usual class: inhibitors; 390,000 compounds, 0.093% hits; IDH1-R132H enzyme, NADPH consumption, diaphorase/resazurin fluorescence; O75874; further: potency means the concentration at half of the fitted maximal effect; on the % scale 0 is the no-effect control and ±100 the full control effect; nearly all actives have a fitted effect of over 65% in size
# Target sequence (O75874 whole entry R132H, stated change not applied): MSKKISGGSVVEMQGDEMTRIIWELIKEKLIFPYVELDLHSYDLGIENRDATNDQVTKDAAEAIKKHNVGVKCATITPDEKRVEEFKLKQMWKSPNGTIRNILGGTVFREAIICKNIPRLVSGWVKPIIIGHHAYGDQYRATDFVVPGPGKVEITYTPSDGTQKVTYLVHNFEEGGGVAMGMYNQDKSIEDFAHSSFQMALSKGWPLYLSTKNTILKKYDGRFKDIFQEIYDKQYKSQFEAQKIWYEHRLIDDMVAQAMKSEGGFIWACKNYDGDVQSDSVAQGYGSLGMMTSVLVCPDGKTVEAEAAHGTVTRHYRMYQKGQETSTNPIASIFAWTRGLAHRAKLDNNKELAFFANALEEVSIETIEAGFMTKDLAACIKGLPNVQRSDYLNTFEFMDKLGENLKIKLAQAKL
#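 IDH1-R132H (0.5 ug/mL dispensed) in pH 7.5 Tris buffer was preincubated 30 min with compound, then given a substrate mix of 0.016 mM NADPH and 2 mM alpha-KG for 80 min at room temperature; remaining NADPH was read by diaphorase/resazurin fluorescence.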
# gsp antag: antagonists of gsp mutant (McCune-Albright syndrome) | gsp-mutant cells, cAMP HTRF, 30 min | Potency, µM (top dose mostly 76.9 µM), for the others: top-dose activity change, negative = inhibition, usual class: inhibitors | 340,000 compounds, 0.4% hits; calls by dose curve; cell line not stated here;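 further: intracellular cAMP measured with PDE inhibitor Ro 20-1724 present during compound exposure; potency means the concentration at half of the fitted maximal effect; on the % scale 0 is the no-effect control and ±100 the full control effect; nearly all actives have a fitted effect of over 65% in size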
#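 HTRF cAMP read-out (cAMP-d2 plus anti-cAMP antibody-K in lysis buffer, 30 min RT). Before lysis, cells are exposed to compounds with […] for 30 min at 37C in DPBS containing Ca/Mg, BSA and Tween 20.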
# IL-2 act: activators of IL-2. activation, % (series mostly up to about 46 µM). IL-2 activation reporter assay, cell-based qHTS; stimulated with anti-CD3/CD4/CD28 beads; in transgenic mouse T cells. AID 652025. 360,000 compounds, 0.065% hits; in the data active means activation above about 50%; inconclusive means mostly about 30% to 49%; further: 0% is about no effect
#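 Unstimulated transgenic mouse T cells, 750 per well, received compound and, after 60 minutes, anti-CD3/anti-CD4 bead plus anti-CD28 stimulation. EGFP and DsRed were quantified after 18 hours.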
# gsp agonist: activates gsp, the McCune-Albright syndrome mutation | gsp mutant cells, cAMP HTRF, 30 min | Potency, µM (titrated, usually from 76.9 µM), for inactives: at the highest dose activation (cAMP increase), usual class: activators | 340,000 compounds, 0.13% hits; active means well fitted activation curve with a large enough effect; inconclusive means small, poorly fitted or top-dose-only effect, or another doubt; inactive means no such curve, though single readings can be large or run the other way; cell line not stated here;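 further: phosphodiesterase inhibitor Ro 20-1724 added with compounds to block cAMP breakdown; potency means the concentration at half of the fitted maximal effect; nearly all actives have a fitted effect of over 60% in size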
#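 Cells stably selected in G418 were plated at 2000/well, grown 16-24 hr, then given compounds in DMSO with the PDE inhibitor […] (300 uM solution added) for 30 min at 37C; cAMP was read by HTRF.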
# Numbers without * were called inactive; ? = inconclusive; . = not tested or not shown; [ ] = another dose, or the depositor's remark. Rows were chosen to be rich in hits. Some 1.5% of all compounds tested hit in one or more screens of this group. Unless noted, the call rests on the fitted dose curve; in most records, active means well fitted curve in the direction sought with a large enough effect; inconclusive means small, poorly fitted or top-dose-only effect, or another doubt; inactive means no such curve, though single readings can be large; an effect the other way counts as inactive or inconclusive.
SMILES,BRCA1 expr act,IDH1 R132H inh,gsp antag,IL-2 act,gsp agonist
Cc1ccc(-c2[nH]nc(N)c2N=Nc2ccccc2C)cc1,-69%,-1%,-13%,-1,19%
Cc1ccccc1NC(=O)C(C)OC(=O)CCC(=O)c1ccccc1 (configuration not stated),15%,-5%,.,-1,-79%
O=[N+]([O-])c1ccc(Nc2nc(NCCN3CCOCC3)nc(Nc3ccc(I)cc3)n2)cc1,-79%,.,.,.,.
CNC(=O)c1c(Cl)cnn1-c1ccc(C)cc1,6.3µM*,0%,18%,0,-21%[15.4 µM]
Cc1cc(C(O)c2ncc(-c3cccc4ccccc34)[nH]2)ccc1F (configuration not stated),-44%,.,.,1,.
O=C(Nc1ccc(OCc2ccccc2)cc1)c1ccccc1,76%,2%,19%,1,0%[15.4 µM]
COc1cccc(NC(=O)c2ccccc2)c1,8.9µM*,12%,10%,-1,.
CCCOc1ccc(/C=N/NC(=O)c2nnn(-c3nonc3N)c2-c2cccs2)cc1OC,28%,-7%,32µM*,-2,-22%
CC(C)(C)OC(=O)N/N=C/c1ccc(Br)cc1,3.5µM*,-2%,-1%,0,-4%[15.4 µM]
COc1ccc(CC(=O)N/N=C/C=C/c2ccc3c(c2)OCO3)cc1OC,-16%,0%,4%,0,-7%
O=C(Nc1cccc(-c2nc3ccccc3s2)c1)c1cccs1,63%,11%,22µM*,-3,1%[15.4 µM]
CSc1ccc(-c2nnn(Cc3ccccn3)n2)cc1,8.9µM*,4%,7%,6,-27%
O=C(NCCSc1c(-c2ccc(Br)cc2)[nH]c2ccccc12)c1ccc(S(=O)(=O)N2CCOCC2)cc1,.,-7%,.,.,.
O=C(c1ccc(Br)cc1)c1coc2ccc(O)cc12,11µM*,-2%,-6%,-2,-1%[15.4 µM]
COc1ccccc1CCNC(=O)c1nc(-c2cccs2)no1,4µM*,9%,-3%,-4,-12%
O=C(Nc1ccccc1N1CCOCC1)c1ccccc1NS(=O)(=O)c1ccc(F)c(F)c1,-65%,-9%,3.5µM*,0,-32%
CCCCn1nnnc1C(c1ccccc1)N1CCN(c2cccc(C(F)(F)F)n2)CC1 (configuration not stated),-13%,.,.,-1,.
Cc1csc(NC(=O)Cc2ccccc2Cl)n1,10µM*,12%,0%,1,?
O=C1CCn2nc(-c3ccc(Cl)cc3)cc2N1,4µM*,2%,5%,2,-44%
Clc1ccc(C=NN2CCCCCC2)cc1,10µM*,12%,5%,0,0%[15.4 µM]
COc1cc(OC)c(NC(=O)c2cc3ccccc3cc2O)cc1Cl,-73%,19%,32µM*,-3,-4%
COc1cc(/C=C(\CCC(=O)O)c2nc3ccccc3s2)ccc1OCC(=O)Nc1c(Cl)cccc1Cl,10%,-4%,28µM*,1,-48%
CCN1C[C@@H]2[C@@H]3C(=O)N(C)C(=O)[C@@H]3[C@](Cc3ccccc3)(C1=O)N2C(=O)c1ccc(C(C)(C)C)cc1,0%,18%,3%,0,10%
COc1ccc(-n2c(=O)c3c4c(sc3n3c(SC(C)C)nnc23)COC(C(C)C)C4)cc1 (configuration not stated),.,8%,.,.,.
COc1ccccc1NC(=O)CN1C(=O)C(C)(C)c2ccccc21,.,21%,.,.,.
SMILES,BRCA1 expr act,IDH1 R132H inh,gsp antag,IL-2 act,gsp agonist
COc1cc(C(=O)Nc2nc(-c3ccc(F)cc3)cs2)ccc1OCC(=O)N1CCOCC1,-43%,15%,35µM*,-5,-8%
Cc1[nH]n(-c2cccc(Cl)c2)c(=O)c1C=NCc1ccco1,11µM*,-1%,3%,0,-10%
COc1cccc(-c2nc(-c3ccc4c(c3)NC(=O)CO4)cs2)c1,10µM*,2%,5%,0,-16%[15.4 µM]
Cc1ccc2nc(Cl)c3cc(C(=O)NC4CCC(C)CC4)sc3c2c1 (configuration not stated),.,-11%,.,.,.
CCN(CC)C(=O)CSC(Nc1ccc(F)cc1)=C(C#N)C#N,-48%,-10%,2%,1,-71%
CCOc1ccccc1NC(=O)Nc1nnc(N2CCCC(C)C2)s1 (configuration not stated),.,10%,.,.,.
CC(C)(C)NC(=O)C(=O)N/N=C/c1ccc(Br)cc1,3%,5%,0%,-4,2%
Cc1ccccc1S(=O)(=O)Cc1ccc(C(=O)N(C)C2CCCCC2)o1,0%,-6%,50µM*,-3,?
CCOc1ccc(C2NC(=O)c3n[nH]c(C)c32)cc1 (configuration not stated),1%,-4%,-6%,3,-37%
O=[N+]([O-])c1ccc2nc(-c3ccc(Cl)cc3)[nH]c2c1,-10%,23%,35µM*,-5,-5%
Nc1nc(N)c2c(OCc3ccc(C(F)(F)F)cc3)cccc2n1,0%,.,.,.,.
COc1ccc(CCNC(=O)c2cnn(-c3cccc(C)c3)c2C2CCN(C(=O)OC(C)(C)C)CC2)cc1OC,.,-11%,.,.,.
CCOC(=O)c1oc2cc(C)cc(C)c2c1C,-9%,0%,10%,0,26%
C=C1NN(Cc2ccc(OC)cc2)C(=O)N1c1ccccc1,8%,.,.,.,.
O=C(CSc1nc2ccccc2[nH]1)c1ccccc1F,2µM*,19%,5%,0,-21%[15.4 µM]
Cc1cccc(Nc2nc3c(s2)CCCC3)c1,10µM*,6%,-7%,1,-21%
COc1ccc(CNc2ccccc2C(=O)NCc2ccccc2)cc1COc1ccc(NC(C)=O)cc1,-22%,.,.,.,.
CCn1cnc2cc(NC(=O)c3cccs3)ccc21,13µM*,2%,-1%,-2,43%
COc1cc2c3nnc(-c4ccc(F)cc4)c-3cn(Cc3ccc(C)cc3)c2cc1OC,0%,4%,-6%,349*,5%
CNc1nc(-c2ccc([N+](=O)[O-])cc2)cs1,10µM*,3%,-6%,0,5%
CCOC(=O)c1cc2c(nc1NC(=S)Nc1ccccc1)CC(C)(C)OC2,3%,1%,1%,-4,10%
COc1ccc(-c2nnc(-c3ccc(C)cc3)o2)cc1,2.8µM*,2%,1%,-1,0%
Cc1ccc(NC(=O)CCNS(=O)(=O)c2cccs2)cc1F,17%,2%,0%,2,-7%[15.4 µM]
O=C(NC1CCCC1)C(c1cccnc1)N(C(=O)c1csnn1)c1ccccc1 (configuration not stated),-10%,5%,5%,0,?
c1cncc(CSc2ccc(-c3ccc4c(c3)OCO4)nn2)c1,5.6µM*,15%,-12%,0,?
O=C(/C=C/c1cccc([N+](=O)[O-])c1)c1ccc([N+](=O)[O-])o1,-17%,?,?,0,.
Cc1ccc(Nc2ncnc3nc[nH]c23)cc1,11µM*,.,.,.,.

# Screening results (PubChem)
